Assay results: PubChem BioAssay (NCI)
This is part of a sample that, as a whole, favours compounds with a hit. Of some 83,000 tested, about 20% had one in any assay.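 Treatment: one concentration, 48 hours, 96-well format. Scoring: percent growth, with anything below 10 considered active.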 Active and inactive are the calls of the source.

Key:
Test in all cases: NCI-60 one-dose screen, 48 h (100 = growth as untreated, 0 = no growth, -100 = all killed)
Conditions in all cases: 10 µM unless noted
NCI-H23 lung = system: NCI-H23 lung
NCI-H226 lung = system: NCI-H226 lung
NCI-H322M lung = system: NCI-H322M lung
HOP-62 NSCLC = system: HOP-62 NSCLC
NCI-H460 lung = system: NCI-H460 lung
NCI-H522 lung = system: NCI-H522 lung
A549/ATCC NSCLC = system: A549/ATCC NSCLC
786-0 renal = system: 786-0 renal
COLO 205 colon = system: COLO 205 colon
DU-145 prostate = system: DU-145 prostate
K-562 leukemia = system: K-562 leukemia
MALME-3M melanoma = system: MALME-3M melanoma
MDA-MB-231 breast = system: MDA-MB-231 breast
RXF 393 renal = system: RXF 393 renal
SF-268 CNS = system: SF-268 CNS
SF-295 CNS = system: SF-295 CNS
SF-539 CNS = system: SF-539 CNS
UACC-257 melanoma = system: UACC-257 melanoma
M14 melanoma = system: M14 melanoma

Measured: growth

COc1ccc(NC(=O)c2sc3c(=O)[nH]c(C(F)(F)F)nc3c2C)cc1
inactive: NCI-H23 lung 93.4% | NCI-H226 lung 97.7% | NCI-H322M lung 107% | HOP-62 NSCLC 107% | NCI-H460 lung 115% | NCI-H522 lung 79.5% | A549/ATCC NSCLC 95.2% | 786-0 renal 103% | COLO 205 colon 114% | DU-145 prostate 118% | K-562 leukemia 102% | MALME-3M melanoma 102% | MDA-MB-231 breast 112% | RXF 393 renal 117% | SF-268 CNS 108% | SF-295 CNS 111% | SF-539 CNS 114% | UACC-257 melanoma 105% | M14 melanoma 116%

Clc1cc(Cl)cc(-c2cnc3nonc3n2)c1
inactive: NCI-H23 lung 77.3% | NCI-H226 lung 104% | NCI-H322M lung 95.1% | HOP-62 NSCLC 87.4% | NCI-H460 lung 106% | A549/ATCC NSCLC 103% | 786-0 renal 93.2% | COLO 205 colon 72.5% | DU-145 prostate 97.9% | K-562 leukemia 79% | MALME-3M melanoma 76.9% | MDA-MB-231 breast 89.7% | RXF 393 renal 108% | SF-268 CNS 93.5% | SF-295 CNS 99.8% | SF-539 CNS 107% | UACC-257 melanoma 89.9% | M14 melanoma 90.2%
active: NCI-H522 lung -69.3%

CCCCOc1nc2ccccc2cc1/C=C/c1cc(/C=C/c2cc3ccccc3nc2OCCCC)n(-c2ccccc2)n1
inactive: NCI-H23 lung 103% | NCI-H226 lung 95.5% | NCI-H322M lung 94.9% | HOP-62 NSCLC 91.2% | NCI-H460 lung 103% | NCI-H522 lung 85.8% | A549/ATCC NSCLC 102% | 786-0 renal 107% | COLO 205 colon 99.6% | DU-145 prostate 113% | K-562 leukemia 99% | MALME-3M melanoma 104% | MDA-MB-231 breast 103% | RXF 393 renal 106% | SF-268 CNS 107% | SF-295 CNS 114% | SF-539 CNS 110% | UACC-257 melanoma 96.4% | M14 melanoma 99.7%

Cc1ccc(Nc2cc(Cl)c([N+](=O)[O-])cc2[N+](=O)[O-])cc1
active: NCI-H522 lung -41.7% | COLO 205 colon -31.2% | RXF 393 renal -41.2%
inactive: NCI-H23 lung 63.8% | NCI-H226 lung 25.9% | NCI-H322M lung 86.7% | HOP-62 NSCLC 62.8% | NCI-H460 lung 52.7% | A549/ATCC NSCLC 76.7% | 786-0 renal 23.5% | DU-145 prostate 46.7% | K-562 leukemia 13.3% | MALME-3M melanoma 70.4% | MDA-MB-231 breast 18.3% | SF-268 CNS 27.7% | SF-295 CNS 99.4% | SF-539 CNS 21.7% | UACC-257 melanoma 73.6% | M14 melanoma 34.7%
